The nature of test [1]: hESC survival regulators, cell-based (AID 493140; call rule not given here;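 also: cells exposed to compounds for four days before counting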). The settings on record: human embryonic stem cell survival screen; stronger effect = higher value.
Test [2] can be described thus: liver-stage malaria parasite growth inhibition, primary screen, cell-based, HepG2, luciferase luminescence, HepG2 viability (AID 624349).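 Also: 100% = mean of DMSO negative control wells on the same plate.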 The settings on record: P. berghei liver stage in HepG2, luciferase luminescence, concentration not given here; parasite load remaining: stronger effect = lower value; viability: measured here: HepG2 viability without parasites.
A short description of test [3]: sensitizers of A549 cells to miR-34 induction, primary screen, imaging, A549 dox-inducible miR-34, nuclei and caspase counts (AID 1347080;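 active = compounds whose cell count with miR-34 switched on is under 0.7 times the count with it off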). The settings on record: A549 miR-34 inducible, Hoechst nuclei count, 48 h.
The nature of test [4]: survival rescue of mitochondrial mutant cells in low glucose, primary screen, MELAS cybrids, Rieske KO mouse fibroblasts, CellTiter-Glo (AID 1508586;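 active = mean z-score across replicates of 1.96 or higher in either the MELAS or the Rieske mutant cell line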;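 also: z relative to plate mean and SD of compound and empty wells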). (ATP-based viability assays read luminescence as a measure of living cells.)
Setting [5] is: stronger effect = lower value, cell number ratio, induced over uninduced.
Where [6] appears, read: measured here: relative caspase fold change +Dox/-Dox.
The mark [7] stands for this setting: measured here: total cells with miR-34 induction, stronger effect = lower value.
Setting [8] is: measured here: total cells without miR-34 induction.
The mark [9] stands for this setting: MELAS cybrid survival, CellTiter-Glo 48 h, stronger effect = higher value.
The mark [10] stands for this setting: Rieske KO mouse fibroblast survival, CellTiter-Glo 72 h.

The source of these data is PubChem BioAssay.

The structures appear in SMILES notation. Active and inactive are the calls of the source. Rule as the data show it, unless noted: active = parasite load remaining mostly below about 12% (no sharp cut-off); inactive = mostly above about 10%.

`Cc1cc(C=Cc2ccc3cc(N(C)C)ccc3[n+]2C)c(C)n1-c1ccccc1`: the survival in test [1] is 2.17 (inactive). In test [2], the parasite load remaining was 0.11% (inactive). Also, the viability in test [2] stood at 48.8%. For the same compound, the fold change was 1.3 (inactive) in test [3] (setting [5]) and 1.04 in test [3] (setting [6]). The figures for the cell count in test [3] (setting [7]) and in test [3] (setting [8]) were 2390 and 1840, respectively. The z-score in test [4] (setting [9]) is 0.882 (inactive); in test [4] (setting [10]), 0.984.

Regarding `OCCN1CCN(CC/C=C2/c3ccccc3Sc3ccc(Cl)cc32)CC1`, the survival in test [1] is 0.583 (inactive). Moreover, the parasite load remaining in test [2] is 65.1% (inactive). This compound had a viability in test [2] of 62.7%. In addition, the fold change in test [3] (setting [5]) was 0.885 (inactive); in test [3] (setting [6]), 0.539. The cell count was found to be 7300 in test [3] (setting [7]) and 8250 in test [3] (setting [8]). The z-score in test [4] (setting [9]) is 0.382 (inactive); in test [4] (setting [10]), -0.231.

In general, viability refers to the share of living cells, or the viability signal relative to a control.
